The panel holds about 79,000 compounds, 15% with a hit somewhere; the sample as a whole holds those more often. Active and inactive are the calls of the source. Rule as the data show it: active = growth inhibition above about 70%; inactive = the rest.
Experiments:
[1] = NCI Yeast Anticancer Drug Screen. Data for the rad50 strain (AID 155);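 also: 0% = growth of vehicle-only cultures of the same strain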; details: S. cerevisiae rad50 strain growth inhibition; at 50.0 µM; hits give high values
Outline: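 Readout: growth inhibition relative to vehicle-treated cultures. Compound exposure was carried out in a genetically defined yeast strain deficient in DNA damage repair.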

[2] = NCI Yeast Anticancer Drug Screen. Data for the mec2-1 strain (AID 157); details: S. cerevisiae mec2-1 strain, at 50.0 µM, hits give high values
Outline: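 Yeast mec2-1 mutant treated with compound. Readout: growth inhibition vs vehicle controls.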

[3] = NCI Yeast Anticancer Drug Screen. Data for the sgs1 mgt1 strain (AID 161);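 also: 0% = growth of cultures given vehicle only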; details: S. cerevisiae sgs1 mgt1 strain, at 50.0 µM, hits give high values
Outline: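 Test agents were incubated with a DNA-repair-mutant yeast strain. Growth was then read and compared against vehicle-treated controls.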

[4] = NCI Yeast Anticancer Drug Screen. Data for the cln2 rad14 strain (AID 165);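 also: 0% = growth equal to vehicle treated cultures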; details: S. cerevisiae cln2 rad14 strain, at 50.0 µM, hits give high values
Outline: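 cln2 rad14 yeast strain; compound exposure; growth inhibition read vs vehicle controls.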

[5] = NCI Yeast Anticancer Drug Screen. Data for the bub3 strain (AID 167); details: S. cerevisiae bub3 mutant strain, at 50.0 µM, hits give high values
Outline: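 Readout: yeast growth inhibition, expressed relative to vehicle-only wells. The test organism is a mutant strain from a panel with lesions in DNA repair or checkpoint genes.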

[6] = NCI Yeast Anticancer Drug Screen. Data for the mlh1 rad18 strain (AID 175); details: S. cerevisiae mlh1 rad18 strain growth inhibition; at 50.0 µM; hits give high values
Outline: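 Yeast w/ defined DNA-repair lesions; compound exposure; growth vs vehicle controls → % inhibition.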

Measured: growth inhibition

OCC(S)CS (stereo unspecified)
inactive: [1] 17.4% | [2] -26.4% | [3] 12.6% | [4] 2.9% | [5] 9.55% | [6] -13.4%

COc1ccc(N2C(=O)C3C4c5ccccc5C(C3C2=O)[n+]2ccccc24)cc1 (stereo unspecified)
inactive: [1] 27.2% | [2] -14.1% | [3] 9.7% | [4] -49.5% | [5] -0.45% | [6] 10.6%

O=C(O)CCC(=O)CCl
inactive: [1] 7% | [2] 1.35% | [3] 1.2% | [4] -12.6% | [5] 0.9% | [6] 1%

N#CC(C#N)=C(C#N)C#N
inactive: [1] 14.1% | [2] 4.6% | [3] 1.9% | [4] -25.9% | [5] 0.05% | [6] 6.25%

O=C(C[n+]1ccccc1)C1CCCC2CC3CCCCC3CC21 (stereo unspecified)
inactive: [1] 1.9% | [2] 18.3% | [3] 29.9% | [4] 13.8% | [5] 22.1% | [6] 37.6%

CC(=O)[O][Hg][c]1cc[c]([Hg])s1
active: [1] 99.5% | [2] 99.3% | [3] 99.5% | [4] 99.3% | [5] 99% | [6] 99.2%

CCNC1=C(N2CC2)C(=O)C(NCC)=C(N2CC2)C1=O
inactive: [1] 30.5% | [2] 15.7% | [3] 29.4% | [4] 8.1% | [5] 13.3% | [6] 18.7%

CC(=O)O[C@H]1CC[C@@]2(C)[C@H](CC[C@@H]3[C@@H]2CC[C@]2(C)[C@@H](c4ccc(=O)oc4)C[C@H]4O[C@]342)C1
inactive: [1] 53% | [2] 7.05% | [3] 29.5% | [4] 13.9% | [5] 8.45% | [6] 17.4%

CC[N+](C)(C)c1ccc(C)c(OC(=O)NC)c1
inactive: [1] -4.35% | [2] -11.2% | [3] -0.2% | [4] -24.8% | [5] 15.3% | [6] -0.45%

CCC(CC)C(=O)Cl
inactive: [1] -3.8% | [2] -4.6% | [3] -33.2% | [4] -13.1% | [5] -1.35% | [6] -22.9%

CSP(N)(=O)OC(C)C (stereo unspecified)
inactive: [1] -16.9% | [2] 11.8% | [3] -15.6% | [4] -23.6% | [5] -33.6% | [6] 15.8%

CC(=O)[O-].CC(=O)[O-].O=C(N/N=C/c1cc(Cl)cc(Cl)c1O)c1ccncc1.[Cu+2]
inactive: [1] 2.55% | [2] 2.75% | [3] 10.7% | [4] 51.1% | [5] -4.05% | [6] 9.85%

CN(C)C1OCCO1
inactive: [1] -8.45% | [2] -36.1% | [3] -11% | [4] 1.4% | [5] -7.05% | [6] -3.35%

O=C(O)c1ccc(=O)[nH]c1
inactive: [1] 25.6% | [2] 7.85% | [3] 10.2% | [4] -22.1% | [5] 13.9% | [6] 19.6%

COc1cc2c(cc1O)CC1c3c(cc(O)c(OC)c3-2)CCN1C (stereo unspecified)
inactive: [1] 1.55% | [2] -8.45% | [3] -10.8% | [4] -15.8% | [5] -26.1% | [6] 2.85%

O=C(O)C(=O)O.[NH2-].[NH2-].[Pt+2]
inactive: [1] 8.3% | [2] -4.9% | [3] 0.15% | [4] -5.05% | [5] 2.6% | [6] -3.8%

CCC[N+]12C(O)C(CC)C3CC1C1N(C)c4ccc(Br)cc4C14CC2C3C4O (stereo unspecified)
inactive: [1] 27.9% | [2] 8.3% | [3] 4.35% | [4] -12.3% | [5] 6.85% | [6] 20.9%

CCN1CCc2cc(OC)c(OC)cc2C1
inactive: [1] 0.15% | [2] 4.7% | [3] 6.45% | [4] -25.9% | [5] -0.6% | [6] 3.5%

c1ccc(N=Nc2ccccc2)cc1
inactive: [1] -1.25% | [2] -7.5% | [3] -4.2% | [4] -9.55% | [5] -5.15% | [6] 24.6%

CC1(C)N=C(N)N=C(N)N1c1ccc(OCCCOc2ccc(S(=O)(=O)F)cc2)cc1
active: [2] 72.8% | [3] 89.1% | [6] 84.5%
inactive: [1] 35.1% | [4] -7.65% | [5] 31.5%

O=[N+]([O-])OC(c1ccncc1)C(O[N+](=O)[O-])c1ccncc1 (stereo unspecified)
inactive: [1] 7.7% | [2] -2.35% | [3] -6.25% | [4] 16.9% | [5] -5.3% | [6] 21.3%

CCCCCCCCCCP(=O)(O)O
inactive: [1] -4.9% | [2] -27.4% | [3] -13.3% | [4] -30.3% | [5] -1.6% | [6] -2.85%

NC(=Nc1ccccc1)Nc1ccccc1 (tested in a mixture with another compound)
inactive: [1] -1.65% | [2] -12.1% | [3] 1.7% | [4] 13.2% | [5] 6.4% | [6] 6.35%

CC(C)=CCC12Cc3ccc(O)cc3C(C(C)CN1)C2C (stereo unspecified)
inactive: [1] -1.5% | [2] 9.8% | [3] 27.8% | [4] 11.8% | [5] 10.7% | [6] 25.7%

Nc1ccc([As](=O)(O)O)cc1
inactive: [1] 27.8% | [2] 19.8% | [3] 14.9% | [4] 11.8% | [5] 7.9% | [6] 21.3%

COc1ccc(C2=CCN(c3ccc(C)cc3)P(=O)(N(CCCl)CCCl)O2)cc1 (stereo unspecified)
active: [2] 74% | [4] 81.1% | [5] 90.8% | [6] 77.4%
inactive: [1] 46.8% | [3] 68.9%

CCOC(=O)NP(=O)(Nc1ccc(C)cc1)Nc1ccc(C)cc1
inactive: [1] 6.2% | [2] -12% | [3] -0.3% | [4] 6.75% | [5] -9.55% | [6] -1.45%

Oc1ccc(Nc2ncnc3nc[nH]c23)cc1CN(CCCl)CCCl
inactive: [1] -5.85% | [2] -5.8% | [3] 3.95% | [4] -45.4% | [5] -15.5% | [6] 3.65%

Cc1cc(Cl)ccc1O
inactive: [1] -1.2% | [2] -14.8% | [3] -0.3% | [4] 0.5% | [5] -3.1% | [6] -1.7%

O=C1C=CC(=Nc2ccc(N(CCCl)CCCl)cc2)C=C1
inactive: [1] 39.5% | [2] 18.8% | [3] 13.3% | [4] 3.5% | [5] 7.1% | [6] 3.5%

N#Cc1ccc(Cl)cc1
inactive: [1] 9.65% | [2] -21.7% | [3] 6.25% | [4] -2.6% | [5] -4.7% | [6] 7.9%

CC(=O)C(CN1CCCCC1)C(c1ccccc1)c1c(O)c2ccccc2oc1=O (stereo unspecified)
inactive: [1] 6.8% | [2] -9% | [3] 9.25% | [4] 26.2% | [5] 33% | [6] 9.55%

CNCCc1ccc(O)cc1
inactive: [1] -9.2% | [2] -1.85% | [3] -0.75% | [4] -23.3% | [5] 1.35% | [6] -0.65%

O=C(O)Cc1ccc2c(c1)OCO2
inactive: [1] 20.9% | [2] -0.35% | [3] 28.1% | [4] 12.2% | [5] -11.3% | [6] 23.6%

CC(Cl)CNC1c2ccccc2CC1O (stereo unspecified)
inactive: [1] -4.4% | [2] -7.8% | [3] -1.45% | [4] -18.6% | [5] -6.4% | [6] 5.45%

CC1CCC2C(C)C3C(CC4C5CCC6CC(O)CCC6(C)C5CCC43C)N2C1 (stereo unspecified)
inactive: [1] 17.1% | [2] 23.4% | [3] 17.5% | [4] -29.1% | [5] -18.4% | [6] 15.7%

NC(=O)c1c[se]c(C2OC(CO)C(O)C2O)n1 (stereo unspecified)
inactive: [1] -13.1% | [2] -8.75% | [3] -9.75% | [4] -3.25% | [5] -14.8% | [6] -9.95%

CC#CC(O)(C(=O)OC)c1ccccc1 (stereo unspecified)
inactive: [1] -7.35% | [2] 12.6% | [3] -20.8% | [4] -23.6% | [5] -5.1% | [6] -1.9%

COc1ccc(C(C)CNCc2ccccc2)cc1 (stereo unspecified)
inactive: [1] 0.3% | [2] -1.35% | [3] 21.1% | [4] -10.8% | [5] -1.7% | [6] -1.45%

N.N.N.O=[N+]([O-])[O-].O=[N+]([O-])[O-].O=[N+]([O-])[O-].O=[N+]([O-])[O-].[Co+3]
inactive: [1] 11.6% | [2] 20.7% | [3] 25.5% | [4] 31.3% | [5] 11.8% | [6] -1.35%

c1cc(C[N+]23CN4CN(CN(C4)C2)C3)cs1
inactive: [1] -5.75% | [2] 14.2% | [3] 3.95% | [4] -7.65% | [5] 1.55% | [6] -13.7%
